Calls of active or inactive are those of the source. The calls were made as follows: active = hit-call score of the fitted dose curve at least 0.9, where 1 is the maximum; inactive = score below 0.9.

Broadly, the AC50 is the midpoint of the concentration-response curve, whichever way the signal moves.

The assay in a line: ATG_VDRE_CIS: Attagene CIS-FACTORIAL HepG2 Assay for human Vitamin D Receptor Element (VDRE) (AID 2282968). To be noted: HepG2 VDRE cis-reporter transcription, actives raise or lower the signal. An outline of the steps:
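Transfected HepG2 reporter cells, chemical treatment 24 h. RNA isolated, cDNA amplified with reporter-specific primers, products analysed by capillary electrophoresis. Endpoint fitted in both directions versus DMSO.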
For `Cc1c(C(=O)c2c[nH]n(C)c2=O)ccc(S(C)(=O)=O)c1C1=NOCC1`, the compound was called inactive.

Consider `CC(=O)OC(C)c1ccccc1` (centres undefined), for which the outcome was inactive.

As to `O=S(=O)(O)c1ccc(Nc2nc(Nc3ccc(C=Cc4ccc(Nc5nc(Nc6ccc(S(=O)(=O)O)cc6)nc(N(CCO)CCO)n5)cc4S(=O)(=O)O)c(S(=O)(=O)O)c3)nc(N(CCO)CCO)n2)cc1`, the compound was called inactive.

In the case of `Clc1cccnc1`, the outcome was inactive. Same read-out and setting: the same measure for `Nc1cccc(N)n1`: “inactive”; for `CC(C)=NNC(N)=S`: “inactive”.

As to `C/C=C/C=C/CCCCCCCO`, the AC50 was 22.7 µM (active).

`[Cl][Sc]([Cl])[Cl]`: the call was inactive. As for `NC(=O)Nc1ccccc1`, the outcome was inactive.

As to `CC12CCC(CC1)C(C)(C)O2`, the compound was classed as inactive. Still for that read-out and setting: the same measure for `CC1(C)CC(O)CC(C)(C)N1[O]`: “inactive”. The same measure, in the same setting: the same measure for `Cc1cc(=O)[nH]c(=O)[nH]1`: “inactive”. As for `CC(C)(CO)C(O)C(=O)NCCCO` (centres undefined), the outcome was inactive. Still for that read-out and setting: the same measure for `N#CC1(N)CCCCC1`: “inactive”; for `CC(=O)c1ccc(S(=O)(=O)NC(=O)NC2CCCCC2)cc1`: “inactive”; for `CC1=CP(=O)(c2ccccc2)CC1` (centres undefined): “inactive”. Still for that read-out and setting: for `CCOC(=O)OC(=O)OCC` the value was “inactive”. As for `CCOB(OCC)OCC`, the compound was called inactive.

For the compound `CCCCCC(=O)OCC`, the result was inactive. On to `Nc1ncnc2nc[nH]c12`, for which the call was inactive.

Turning to `O=C(O)c1ccc2c(c1)C(=O)OC2=O`, the outcome was inactive. Still for that read-out and setting: for `Cn1ccnc1` the value was “inactive”; for `CC(CC(C)C)=NO`, “inactive”; for `CCCCOC(=O)C(C)CC` (centres undefined), “inactive”. Still for that read-out and setting: for `CC(C)(C)N` the value was “inactive”; for `CCC(C)N` (centres undefined), “inactive”. The same measure, in the same setting: the same measure for `C[Si]1(C)O[Si](C)(C)O[Si](C)(C)O[Si](C)(C)O[Si](C)(C)O1`: “inactive”; for `CC(C)C(=O)OCCOc1ccccc1`: “inactive”; for `CCCCOCCOC(=O)COc1ccc(Cl)cc1Cl`: “inactive”.

Source of the values: PubChem BioAssay (EPA / NIEHS).
